Measured values from PubChem BioAssay AID1159580 (chemical genetic matrix, 2015).
Values joined by “and” are separate entries in the source; they are usually repeats but may differ in a detail not shown here. Equal values may be shown once. Screen size: about 5,500 compounds; about 2,000 (36%) were called active. Another 18% or so got no clear call; they are omitted. Rule as the data show it: active = normalized growth mostly below about 0.91 (no sharp cut-off); inconclusive = no clear call, values can overlap the other calls; inactive = mostly above about 0.92. The list shows a part of the results. A structure can be active in one record and inactive in another.

Assay: chemical genetic growth profiling, strain panel (AID 1159580);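 also: tested at 20 µM; growth read once vehicle control cultures reached saturation at 30 °C; 1 = growth at the plate median or of vehicle wells; lower values mean less growth of the strain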
Settings: S. cerevisiae deletion strains, growth OD

SMILES: CN1CCN(CCCN2c3ccccc3Sc3ccc(C(F)(F)F)cc32)CC1
- normalized growth (locus YAL013W, strain DEP1, stronger effect = lower value): 0.065 (active) and 0.82 (active)
- normalized growth (locus YAL021C, strain ccr4, stronger effect = lower value): 0.0696 (active)
- normalized growth (locus YAL026C, strain drs2, stronger effect = lower value): 0.0611 (active)
- normalized growth (locus YAL030W, strain snc1, stronger effect = lower value): 0.0651 (active)
- normalized growth (locus YAL040C, strain CLN3, stronger effect = lower value): 0.989 (inactive)
- normalized growth (locus YBL061C, strain skt5, stronger effect = lower value): 0.0653 (active)
- normalized growth (locus YBR009C, strain hhf1, stronger effect = lower value): 0.0647 (active)
- normalized growth (locus YBR021W, strain FUR4, stronger effect = lower value): 0.102 (active)
- normalized growth (locus YBR023C, strain chs3, stronger effect = lower value): 0.0673 (active)
- normalized growth (locus YBR171W, strain sec66, stronger effect = lower value): 0.0984 (active)
- normalized growth (locus YBR229C, strain ROT2, stronger effect = lower value): 0.0712 (active)
- normalized growth (locus YBR231C, strain swc5, stronger effect = lower value): 0.0679 (active)
- normalized growth (locus YBR279W, strain paf1, stronger effect = lower value): 0.0731 (active)
- normalized growth (locus YCL011C, strain gbp2, stronger effect = lower value): 0.0652 (active)
- normalized growth (locus YCL016C, strain dcc1, stronger effect = lower value): 0.0786 (active)
- normalized growth (locus YCL029C, strain bik1, stronger effect = lower value): 0.0752 (active)
- normalized growth (locus YCL061C, strain MRC1 (second series), stronger effect = lower value): 0.969 (inactive)
- normalized growth (locus YCL061C, strain MRC1, stronger effect = lower value): 0.0741 (active)
- normalized growth (locus YCL069W, strain vba3, stronger effect = lower value): 0.0697 (active)
- normalized growth (locus YCR088W, strain abp1, stronger effect = lower value): 0.0705 (active)
- normalized growth (locus YDL005C, strain med2, stronger effect = lower value): 0.412 (active)
- normalized growth (locus YDL035C, strain GPR1, stronger effect = lower value): 0.061 (active)
- normalized growth (locus YDL040C, strain nat1, stronger effect = lower value): 0.0906 (active)
- normalized growth (locus YDL074C, strain BRE1, stronger effect = lower value): 0.0975 (active)
- normalized growth (locus YDL101C, strain DUN1, stronger effect = lower value): 0.0711 (active)
- normalized growth (locus YDL134C, strain PPH21, stronger effect = lower value): 0.0567 (active)
- normalized growth (locus YDL185W, strain tfp1, stronger effect = lower value): 0.936 (inactive)
- normalized growth (locus YDL192W, strain arf1, stronger effect = lower value): 0.0649 (active)
- normalized growth (locus YDR001C, strain nth1, stronger effect = lower value): 0.0725 (active)
- normalized growth (locus YDR069C, strain doa4, stronger effect = lower value): 0.0695 (active)
- normalized growth (locus YDR101C, strain arx1, stronger effect = lower value): 0.0878 (active)
- normalized growth (locus YDR137W, strain rgp1, stronger effect = lower value): 0.261 (active)
- normalized growth (locus YDR150W, strain NUM1, stronger effect = lower value): 0.0679 (active)
- normalized growth (locus YDR159W, strain sac3, stronger effect = lower value): 0.0958 (active)
- normalized growth (locus YDR162C, strain NBP2, stronger effect = lower value): 0.0537 (active)
- normalized growth (locus YDR195W, strain ref2): 0.141 (active)
- normalized growth (locus YDR297W, strain sur2, stronger effect = lower value): 0.0695 (active)
- normalized growth (locus YDR318W, strain mcm21, stronger effect = lower value): 0.0756 (active)
- normalized growth (locus YDR334W, strain swr1, stronger effect = lower value): 0.0668 (active)
- normalized growth (locus YDR335W, strain msn5, stronger effect = lower value): 0.0678 (active)
- normalized growth (locus YDR363W, strain ESC2, stronger effect = lower value): 0.87 (active)
- normalized growth (locus YDR388W, stronger effect = lower value): 0.0596 (active)
- normalized growth (locus YDR392W, strain spt3, stronger effect = lower value): 0.0857 (active)
- normalized growth (locus YDR502C, strain sam2, stronger effect = lower value): 0.0724 (active)
- normalized growth (locus YEL003W, strain gim4, stronger effect = lower value): 0.0619 (active)
- normalized growth (locus YEL037C, strain rad23, stronger effect = lower value): 0.0674 (active)
- normalized growth (locus YEL061C, strain CIN8 (second series), stronger effect = lower value): 0.0766 (active)
- normalized growth (locus YEL061C, strain CIN8, stronger effect = lower value): 0.0589 (active)
- normalized growth (locus YER002W, strain NOP16, stronger effect = lower value): 1.07 (inactive)
- normalized growth (locus YER015W, strain faa2, stronger effect = lower value): 0.0802 (active)
- normalized growth (locus YER016W, strain bim1, stronger effect = lower value): 0.0723 (active)
- normalized growth (locus YER110C, stronger effect = lower value): 0.293 (active)
- normalized growth (locus YER111C, strain swi4, stronger effect = lower value): 0.36 (active)
- normalized growth (locus YER155C, strain BEM2 (second series), stronger effect = lower value): 1.01 (inactive)
- normalized growth (locus YER155C, strain BEM2, stronger effect = lower value): 0.12 (active)
- normalized growth (locus YER167W, strain BCK2, stronger effect = lower value): 0.0606 (active)
- normalized growth (locus YFR010W, strain ubp6, stronger effect = lower value): 0.0817 (active)
- normalized growth (locus YGL078C, strain dbp3, stronger effect = lower value): 0.978 (inactive)
- normalized growth (locus YGL086W, strain mad1, stronger effect = lower value): 0.0657 (active)
- normalized growth (locus YGL167C, strain pmr1, stronger effect = lower value): 0.0948 (active)
- normalized growth (locus YGL173C, strain kem1, stronger effect = lower value): 0.216 (active)
- normalized growth (locus YGL227W, strain vid30, stronger effect = lower value): 0.0831 (active)
- normalized growth (locus YGL240W, strain doc1, stronger effect = lower value): 0.554 (active)
- normalized growth (locus YGL248W, strain PDE1, stronger effect = lower value): 0.0581 (active)
- normalized growth (locus YGL253W, strain hxk2, stronger effect = lower value): 0.0605 (active)
- normalized growth (locus YGR078C, strain PAC10, stronger effect = lower value): 0.0702 (active) and 0.956 (inactive)
- normalized growth (locus YGR135W, strain pre9, stronger effect = lower value): 0.0937 (active)
- normalized growth (locus YGR229C, strain SMI1, stronger effect = lower value): 0.0673 (active) and 0.0769 (active)
- normalized growth (locus YGR252W, strain gcn5, stronger effect = lower value): 0.138 (active)
- normalized growth (locus YHR013C, strain ard1, stronger effect = lower value): 0.169 (active)
- normalized growth (locus YHR027C, strain rpn1, stronger effect = lower value): 0.0682 (active)
- normalized growth (locus YHR030C, strain SLT2, stronger effect = lower value): 0.0545 (active) and 0.948 (inactive)
- normalized growth (locus YHR079C, strain IRE1 (second series), stronger effect = lower value): 0.0763 (active)
- normalized growth (locus YHR079C, strain IRE1, stronger effect = lower value): 0.961 (inactive)
- normalized growth (locus YHR094C, strain hxt1, stronger effect = lower value): 0.0748 (active)
- normalized growth (locus YHR129C, strain ARP1, stronger effect = lower value): 0.0646 (active)
- normalized growth (locus YHR142W, strain chs7, stronger effect = lower value): 0.0848 (active)
- normalized growth (locus YHR200W, strain rpn10, stronger effect = lower value): 0.0811 (active)
- normalized growth (locus YIL066C, strain RNR3, stronger effect = lower value): 0.0614 (active)
- normalized growth (locus YIL073C, strain SPO22, stronger effect = lower value): 0.113 (active)
- normalized growth (locus YIL125W, strain kgd1, stronger effect = lower value): 0.982 (inactive)
- normalized growth (locus YIR030C, strain dcg1, stronger effect = lower value): 0.0766 (active)
- normalized growth (locus YJL092W, strain hpr5, stronger effect = lower value): 0.0707 (active)
- normalized growth (locus YJL095W, strain BCK1 (second series), stronger effect = lower value): 0.0585 (active)
- normalized growth (locus YJL095W, strain BCK1, stronger effect = lower value): 0.0646 (active) and 0.977 (inactive)
- normalized growth (locus YJL115W, strain asf1, stronger effect = lower value): 0.0851 (active)
- normalized growth (locus YJL129C, strain trk1, stronger effect = lower value): 0.0827 (active)
- normalized growth (locus YJL134W, strain LCB3, stronger effect = lower value): 0.108 (active)
- normalized growth (locus YJL154C, strain vps35, stronger effect = lower value): 0.0623 (active)
- normalized growth (locus YJL164C, strain tpk1, stronger effect = lower value): 0.0715 (active)
- normalized growth (locus YJL166W, strain qcr8, stronger effect = lower value): 0.0701 (active)
- normalized growth (locus YJL168C, strain set2, stronger effect = lower value): 0.0656 (active)
- normalized growth (locus YJL187C, strain SWE1 (second series), stronger effect = lower value): 0.0593 (active)
- normalized growth (locus YJL187C, strain SWE1, stronger effect = lower value): 0.0715 (active)
- normalized growth (locus YJR043C, strain POL32, stronger effect = lower value): 0.0718 (active)
- normalized growth (locus YJR066W, strain TOR1, stronger effect = lower value): 0.915 (inactive)
